Records with an inconclusive call do not appear. Values without a mark were called inactive. Calls come from the whole dose curve; as a rule, active = well fitted curve in either direction with a large enough effect (not every such curve was filed as active); inconclusive = small, poorly fitted or top-dose-only effect, or another doubt; inactive = flat fitted curve, though single readings scatter.
What follows are compounds tested against Mitogen-activated protein kinase 10 (Mus musculus) (UniProt Q61831) (assay: JNK3 AlphaScreen Assay (AID 530;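 note: kinase came from lysate of stimulated human HepG2 cells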)). Conditions: JNK3 lysate, c-Jun phosphorylation; series mostly up to 57.1 µM; activity change, negative = inhibition: at the top concentration.
Description: NIH Chemical Genomics Center [NCGC]
NIH Molecular Libraries Screening Centers Network [MLSCN]
The c-jun N-terminal kinase (JNK) family are serine/threonine protein kinases that phosphorylate c-jun, a component of the transcription factor […] (AP-1). JNK kinases are members of the mitogen-activated protein kinase family including the extracellular regulated kinases and p38 kinases. Three JNK genes (JNK 1, 2, and 3) have been identified in humans so far. JNK1 and JNK2 have a broad distribution and JNK3 is primarily found in neuronal tissues and cardiac myocytes.
JNK3 has been under consideration as a target for the treatment of neurodegenerative disorders. […] JNK pathway is also involved in pathological process in a mouse model of Parkinson's disease (Xia et al., 2001).
Given these potential tissue distributions and links to neuroprotection, JNK3 inhibitors should provide useful investigational tools to study the role of this kinase in several diseases including, arthritis, stroke, myocardial infarction, ischemic injury and Parkinson's disease.
A homogeneous AlphaScreen is developed to measure the activity of JNK3. AlphaScreen is a two bead-based proximity-dependent chemical energy transfer luminescent assay platform. The phosphorylation of a biotinylated c-jun substrate by JNK3 can be detected with an antibody raised against phosphorylated c-jun. This process brings streptavidin donor beads and Protein-A acceptor beads to within a proximity range of <200 nm, and subsequently lead a chemical luminescent reaction upon exciting donor beads with 680 nm laser excitation light. Inhibition of JNK3 activity by small molecules and subsequent decrease in the antibody binding to biotinylated c-jun could attenuate or abolish this chemical luminescent reaction.
Yang DD, Kuan CY, Whitmarsh AJ, Rincon M, Zheng TS, Davis RJ, Rakic P and Flavell RA (1997) Absence of excitotoxicity-induced apoptosis in the hippocampus of mice lacking the Jnk3 gene. Nature 389:865-870. [PMID: 9349820]
Herdegen T, Claret FX, Kallunki T, Martin-Villalba A, Winter C, Hunter T, and Karin M (1998) Lasting N-terminal phosphorylation of c-Jun and activation of c-Jun N-terminal kinases after neuronal injury. J.Neurosci. 18:5124-5135. [PMID: 9651196]
Xia XG, Harding T, Weller M, Bieneman A, Uney JB and Schulz JB (2001) Gene transfer of the JNK interacting protein-1 protects dopaminergic neurons in the MPTP model of Parkinson's disease. Proc.Natl.Acad.Sci.U.S.A. 98:10433-10438.
NCGC Assay Protocol Summary:
GST-cJun (1-79) (Stratagene, La Jolla CA, #205145) was biotnylated by PerkinElmer (PerkinElmer-BioSignalInc. Montreal, Canada) and was detectable by the streptavidin Donor beads. Anti-(phospho)cJun (Ser73) antibody was from UpState (Charlottesvilles, VA, #06-659). JNK3-containing lysates were generated from HepG2 cells and pre-activated by interleukin1-beta and tumor necrosis factor alpha. All reagents were stored at -20 C before using. Phosphorylated biotinylated-GST-cJun was recognized by Anti-(phospho)cJun (Ser73) antibody and this process brings acceptor and donor beads together. Therefore JNK3 phosphorylation of cJun can be measured by Alpha reading by EnVision (PerkinElmer, Boston, MA).
The composition of kinase buffer was (in mM) 20 tris- HCl (pH 7.6) 10 MgCl2, 1 DTT, and 0.1 Na3VO4 and 0.01% Tween-20. Beads were diluted in detection buffer containing (in mM) 20 tris-HCl (pH 7.7), 20 NaCl and 80 EDTA and 0.3% BSA. The assay was performed at room temperature. All compounds were screened as titrations from 0.6 nM to 46 uM final concentration. The assay was performed in 1536-well format (white solid bottom and untreated) as follows:
Sequence,Parameter,Value,Description
1,Reagent,3 uL,Biotin-GST-cJun, Anti-(phospho)cJun and pre-activated JNK3-containing lysates
2,Compound,23 nL,Final concentration was 0.6nM to 46uM
3,Time,15 minutes,Room Temperature
4,Reagent,1 uL,ATP final concentration 10uM
6,Reagent,0.5 uL,2ng/well bead mixture
[…]
% is set by controls: 0 for no effect and ±100 for the full control effect.

Compound | activity change, negative = inhibition
O=c1c(CCc2ccccc2)nc2cncnc2n1Cc1ccccc1 | -19.1%
COc1ccc2[nH]cc(CCNc3nc(-c4ccccc4OC)nc4ccccc34)c2c1 | -16%
Cc1cccc(CNc2ncncc2-c2ccccc2C)c1 | 15.4%
O=c1c(CCc2ccccc2)nc2cnc(N3CCNCC3)nc2n1-c1ccccc1 | -1.7%
COc1ccccc1CNc1nc(-c2ccc(C(=O)N(C)C)cc2)nc2ccccc12 | -7.17%
Cc1ccc([N+](=O)[O-])c(C)c1 | 2.55%
Cc1ccc([N+](=O)[O-])cc1N | 2.46%
COCCn1c(=O)c(-c2ccccc2)nc2cnc(Oc3cccc(Cl)c3)nc21 | 16.5%
Clc1cc(Cl)c(Cl)c(Cl)c1Cl | 21.9%
c1ccc2c(c1)[nH]c1ccccc12 | 13.2%
O=C1C=C(NCCc2cc(Br)c(O)c(Br)c2)C(=O)c2ncccc21 | 0.257% [at 11.4 µM]
O=C1CCc2ccccc2O1 | 16.7%
O=C(c1cc(C(F)(F)F)cc(C(F)(F)F)c1)N1CCC2(CCCN(c3ncccn3)C2)CC1 | 9.62%
COc1ccc(/C=C/c2cc(OC)cc(=O)o2)cc1 | 2.2%
O=c1cnc2cnc(N3CCOCC3)nc2n1Cc1cccs1 | 3.42%
CCCCCCCCCCCC(=O)O | -5.6%
COc1ccc2[nH]cc(CCNc3ncncc3-c3ccc4c(c3)OCO4)c2c1 | -28.3%
CN(C)c1ccc(-c2cncnc2NCCc2cnc[nH]2)cc1 | -7.65%
COc1ccc(Oc2ncc3nc(-c4cccc(C#N)c4)c(=O)n(CCC#N)c3n2)cc1 | -18.3%
COc1cccc(Cn2c(=O)cnc3cnc(Nc4cccc(OC)c4)nc32)c1 | -3.71%

Compound | activity change, negative = inhibition
COc1cccc(-c2cncnc2NCc2ccccc2OC)c1 | 3.84%
COCC(=O)O | -6.75%
CN1CCN(c2ncnc3ccc(-c4ccccc4C(F)(F)F)cc23)CC1 | -3.52%
CNc1ncncc1-c1ccccc1CN(C)C | -0.356%
COc1ccccc1CNc1nc(-c2ccoc2)nc2ccccc12 | -9.04%
O=S(=O)(O)c1ccccc1 | 11.9%
Cc1nc2cnc(N3CCN(C)CC3)nc2n(CCc2ccccc2)c1=O | -6.06%
COc1ccc2[nH]cc(CCNc3ncnc4ccc(-c5ccoc5)cc34)c2c1 | -26.5%
O=c1c(CCc2ccccc2)nc2cnc(N3CCOCC3)nc2n1-c1ccccc1 | 5.58%
C=CCOC(=O)c1ccccc1C(=O)OCC=C | 26.1%
CCNc1ncc2nc(CCc3ccccc3)c(=O)n(Cc3cccc(OC)c3)c2n1 | 4.9%
COc1ccccc1-c1ccc2ncnc(N3CCOCC3)c2c1 | -6.8%
CN(C)c1ncc2ncc(=O)n(Cc3cccs3)c2n1 | 6.66%
O=c1c(-c2ccccc2)nc2cnc(Oc3ccccc3)nc2n1C[C@H]1CCCO1 | 4.93%
COc1ncc2nc(-c3ccccc3)c(=O)n(CCc3ccccc3)c2n1 | 9.59%
c1cncc(CNc2nc(-c3cccnc3)nc3ccccc23)c1 | -27.6%
CCCCOCCO | -6.16%
C=Cc1ccccc1Cl | 11%
CCNc1ncc2nc(CCc3ccccc3)c(=O)n(C3CC3)c2n1 | 0.378%
COc1ccccc1-c1ccc2ncnc(N3CCNCC3)c2c1 | -1.71%

Source: PubChem BioAssay (NCATS)
